# Compounds with a hit are over-represented: about 10% of the library has one in this group of screens.
# VP16 counter = Gal4-VP16 reporter inhibition counter-screen. Drosophila S2 Gal4-VP16 UAS-luciferase, luminescence, 20 h. Potency, µM (doses to about 53.6 µM), without a hit: at the highest dose activity, negative = inhibition, actives largely listed as inhibitors. actives 3.5% (n = 310,000). AID 2546;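 further: Gal4-VP16 expression switched on by copper sulfate through the metallothionein promoter; on the % scale 0 is the no-effect control and ±100 the full control effect; nearly all actives have a fitted effect of over 50% in size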
# MCF10A rereplic = DNA re-replication induction in MCF 10a cells; MCF 10A DNA re-replication, Hoechst nuclear intensity, 48 h; Potency, µM (titrated, usually from 46.1 µM), without a hit: at the top dose activity, positive = re-replication, hits mostly activators; actives 2.9% (n = 350,000); AID 624296; further: % of control where 0% means no effect; nearly all actives have a fitted effect of over 50% in size
# KB-V1 cytotox = KB-V1 MDR subline cytotoxicity | KB-V1 MDR cells viability, CellTiter-Glo, 72 h | AID 1347076 | actives 3.4% (n = 400,000) | Potency, µM (highest dose often 46.1 µM), actives largely listed as cytotoxic; further: on the % scale 0 is the no-effect control and ±100 the full control effect; nearly all actives have a fitted effect of over 60% in size
#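 qHTS viability screen in drug-selected KB-V1 MDR cells: 72 h compound treatment at 37 degrees C, ATP luminescence end point.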
# RORgamma inh = blocks mouse ROR gamma transcriptional activity. Drosophila S2 Gal4-RORgamma UAS-luciferase reporter, 20 h. Potency, µM (top dose mostly 53.6 µM), for the others: top-dose activity change, negative = inhibition, hits mostly inhibitors. actives 5.4% (n = 310,000); further: on the % scale 0 is the no-effect control and ±100 the full control effect; nearly all actives have a fitted effect of over 60% in size
# Target sequence (P51450 whole entry, looked up, the tested form may be a part): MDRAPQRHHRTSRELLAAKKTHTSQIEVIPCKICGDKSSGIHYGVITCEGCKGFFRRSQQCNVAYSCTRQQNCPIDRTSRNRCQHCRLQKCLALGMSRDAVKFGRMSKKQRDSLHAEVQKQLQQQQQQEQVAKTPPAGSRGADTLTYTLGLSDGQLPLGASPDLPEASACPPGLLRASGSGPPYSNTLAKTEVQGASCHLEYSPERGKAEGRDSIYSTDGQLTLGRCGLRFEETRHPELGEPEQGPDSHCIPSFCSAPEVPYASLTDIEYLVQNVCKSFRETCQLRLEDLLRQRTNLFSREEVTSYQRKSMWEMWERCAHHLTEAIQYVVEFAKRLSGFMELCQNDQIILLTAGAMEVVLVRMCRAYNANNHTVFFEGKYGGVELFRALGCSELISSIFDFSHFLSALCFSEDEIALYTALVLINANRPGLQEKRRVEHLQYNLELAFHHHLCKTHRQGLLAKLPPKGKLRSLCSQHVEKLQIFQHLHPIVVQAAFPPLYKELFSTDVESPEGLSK
#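 Using a luciferase readout, inhibitors were identified by reduced reporter activity in Drosophila cells coexpressing a copper-inducible Gal4–ROR gamma fusion and UAS-driven Photinus luciferase, incubated 20 hr after 700 uM copper sulfate.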
# SW480 rerep = induces DNA re-replication in SW480 colon adenocarcinoma cells; SW480 DNA re-replication, Hoechst DNA content imaging, 48 h; Potency, µM (doses to about 46.1 µM), for inactives: at the top dose re-replication activation, actives largely listed as activators; actives 1.8% (n = 340,000); further: % of control where 0% means no effect; nearly all actives have a fitted effect of over 55% in size
#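 Quantitative HTS format with DMSO vehicle controls; 48 hr drug incubation at 37 C, then 40 min Hoechst staining and scanning imager measurement at 405 nm excitation.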
# KB-3-1 tox = KB-3-1 parental cell cytotoxicity; KB-3-1 viability, CellTiter-Glo ATP luminescence, 72 h; Potency, µM (top dose mostly 46.1 µM), most hits filed as cytotoxic; actives 1.4% (n = 400,000); AID 1347075; further: on the % scale 0 is the no-effect control and ±100 the full control effect; nearly all actives have a fitted effect of over 60% in size
#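 Cytotoxicity measured as CellTiter-Glo luminescence after 72 h at 37 C. Compound titrations were pinned onto drug-naive KB-3-1 parental adenocarcinoma cells grown in DMEM with 10% FBS, and normalized data fitted to concentration-response curves.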
# The depositor's hits bear a star; i = inactive; ? = inconclusive; · = not tested or not shown; [ ] = another dose, or the depositor's remark. The call rests on the fitted dose curve; in most records, active means well fitted curve in the direction sought with a large enough effect; inconclusive means small, poorly fitted or top-dose-only effect, or another doubt; inactive means no such curve, though single readings can be large; an effect the other way counts as inactive or inconclusive. Potency means the concentration at half of the fitted maximal effect.
SMILES,VP16 counter,MCF10A rereplic,KB-V1 cytotox,RORgamma inh,SW480 rerep,KB-3-1 tox
CC(=O)N1CCN(Cc2cc(=O)oc3cc(C)cc(C)c23)CC1,·,·,i,·,·,i
CC1=NN(C(=O)Cc2ccc([N+](=O)[O-])cc2)C(O)(c2cccnc2)C1 (centres undefined),-6%[0.365 µM],-4%,i,14µM*,-1%,i
Cc1cccc(C(=O)Nc2cccc(C(=O)N/N=C/c3ccccn3)c2)c1,5%,5%,i,1%,?,i
Cn1nnnc1Sc1ncnc2scc(-c3ccc(Cl)cc3)c12,·,8%,?,·,15%,?
Cc1cc(C(=O)COC(=O)c2ccc[nH]c2=O)c(C)n1-c1ccc(Br)cc1,0.4µM*,-2%,i,-27%,0%,i
C[C@H]1CN([C@@H](C)CO)C(=O)c2cc(Br)cnc2O[C@H]1CN(C)C(=O)c1ccc2c(c1)OCO2,·,·,i,·,·,i
COc1cc(/C=N/N=C2\CC3CCC2(C)C3(C)C)ccc1O (centres undefined),?,?,i,?,1%,i
Cn1c2ccccc2c2cc(/C=N/NC(=O)c3cc(O)ccc3O)ccc21,?,3.7µM*,i,?,13%,i
COCCNC(=O)c1c(N)n(-c2cccc(C)c2)c2nc3ccccc3nc12,-4%,18µM*,i,-6%,13µM*,i
O=C(Cc1nc2ccccc2[nH]c1=O)c1ccccc1,?,21µM*,i,?,29%,?
CCCOc1ccc2cc(-c3ccccn3)c(=O)oc2c1,5µM*,?,?,7.1µM*,?,?
O=C(NCC(c1ccc2c(c1)OCO2)N1CCN(c2ccccc2F)CC1)c1ccccc1F (centres undefined),·,·,i,·,·,i
C/C(=N/NC(=O)c1ccc2c(c1)OCCO2)c1ccc([N+](=O)[O-])cc1,5%,5%,i,13%,-6%,i
C=CC[n+]1ccc(/C=C2\C=Cc3cc(C)ccc3N2CC)c2ccccc21,1.3µM*,?,i,1.3µM*,101%,8.2µM*
COc1ccc(-c2oc(NC(=O)CSc3ncn[nH]3)c(C#N)c2-c2ccc(OC)cc2)cc1,5%,14µM*,i,36%,35µM*,i
COc1ccccc1NC(=S)NCc1cccs1,-27%,7%,i,?,-8%,i
CC(=O)NNC(=S)NC(=O)c1ccccc1,-24%,-4%,?,?,-3%,i
O=C1C(Nc2ccccc2)=C(N2CCCCC2)C(=O)c2ccccc21,6%,?,i,40%,0%[9.22 µM],?
N#Cc1nc(-c2ccc(OCc3ccc(Cl)cc3)cc2)oc1NCc1cccnc1,1%,11µM*,i,41%,-3%,i
Cc1cc(C(F)(F)F)c(C#N)c(SCC(=O)Nc2nc3ccccc3s2)n1,4%,?,?,?,·,i
CCNC(=S)NNC(=O)c1cc(Br)cs1,-10%,3%,i,-13%,16µM*,i
CCC/C=N/Nc1nc2ccccc2s1,?,?,?,11µM*,?,i
CCOC(=O)c1c(C)[nH]c(C(=O)N/N=C\c2ccccc2O)c1C,1.4µM*,?,2.1µM*,1.6µM*,5.2µM*,?
CC(=O)Nc1ccc(S(=O)(=O)N2CCCc3ccccc32)cc1,0%,9.2µM*,?,-19%,4.6µM*,i
Cc1nc(N2CCCC2)ncc1C(=O)Nc1ccccc1,·,·,i,·,·,i
SMILES,VP16 counter,MCF10A rereplic,KB-V1 cytotox,RORgamma inh,SW480 rerep,KB-3-1 tox
C[C@@](O)(/C=C/[C@H]1CC=CC(=O)O1)[C@@H](C[C@@H](O)\C=C/C=C\C=C\CO)OP(=O)(O)O,-8%[10 µM],·,·,-29%[10 µM],·,·
CCC1CN2CCC1CC2[C@@H](NC(=S)Nc1cc(C(F)(F)F)cc(C(F)(F)F)c1)c1cccc2ccc(OC)cc12 (some centres undefined),13%,·,·,-42%,·,·
O=C(Nc1ccccn1)c1ccco1,3%,1%,i,6%,1%,i
Nc1n[nH]c(=S)n1-c1ccc(Cl)cc1,-19%,19%,i,-9%,6%,i
CCC1=NN(C(=O)Cc2ccc(OC)c(OC)c2)C(O)(C(F)(F)F)C1 (centres undefined),?,-1%,15µM*,16µM*,-21%,i
CC(c1ccccc1)n1c(-c2ccncc2)n[nH]c1=S (centres undefined),?,14%,?,?,-7%,i
COc1ccc(N2CCN(C(=O)CN3C(=O)NC(C)(c4ccc5ccccc5c4)C3=O)CC2)cc1 (centres undefined),·,3%,2.3µM*,·,14%,23µM*
COc1ccc(-c2nnc(NC(=O)Nc3ccc4ccccc4c3)s2)cc1OC,·,·,i,·,·,i
O=C1CCC(=O)N1CO,1%,-1%,·,-6%,0%,·
Cc1ccccc1CN1C(=O)C(O)(CC(=O)c2ccncc2)c2ccccc21 (centres undefined),1%,?,?,-1%,16µM*,?
CCCNC(=S)Nc1cc2oc3ccccc3c2cc1OC,7.1µM*,16%,i,4.5µM*,?,i
COc1cccc(-c2noc(C3CCCN(C(=O)c4ccccc4OC)C3)n2)c1 (centres undefined),18%,9%,i,?,0%,i
COc1ccc(C(=O)Oc2ccc(/C=N/O)cc2)cc1,11µM*,-4%,i,11µM*,-21%,i
CCNC(=O)[C@H](C)/C=C/C(NC(=O)OCc1ccccc1)c1ccc(C(=O)OC)cc1 (some centres undefined),-1%,·,·,0%,·,·
COc1ccc2[nH]c3c(c2c1)CCN1C(=O)C(CC(=O)NC/C=C(\C)CCC=C(C)C)C[C@H](C(=O)N(C(C)C)C(C)C)[C@@]31C (some centres undefined),·,15µM*,?,·,?,?
COCCn1c(=S)[nH]c2cc(C(=O)N(CCO)Cc3ccccc3)ccc2c1=O,?,4%,?,11µM*,2%,i
COc1ccc(-c2cc(C(=O)OCc3ccccn3)c3ccccc3n2)cc1,-8%,?,i,-9%,13µM*,i
Cc1cc(-c2ccccc2)nc(N/N=C/c2ccccc2)n1,?,21%,i,14µM*,12%,i
CC(=O)Nc1c(-c2ccccc2)c2cc(Br)ccc2[nH]c1=O,-12%,0.73µM*,i,15%,5%,i
CCOc1ccc(-c2cnc3n2CCCCC3)cc1,?,9%,?,11µM*,1%,i

# Screens deposited in PubChem BioAssay by National Center for Advancing Translational Sciences (NCATS).
